Structures are written as SMILES. Compounds without any hit were thinned out: in the full panel of roughly 83,000, 20% have a hit.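 Activity criterion: percent growth below 10, measured after cells in 96-well plates were exposed to a single compound concentration for 48 hours.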 Calls of active or inactive are those of the source.

The test system of the first assay is K-562 leukemia. Briefly: NCI-60 one-dose screen, 48 h (100 = growth as untreated, 0 = no growth, -100 = all killed). As to conditions: 10 µM unless noted.
For the compound `COc1ccc(-c2nnc(SCC(=O)Nc3ccc(C(=O)/C=C/c4cc(OC)c(OC)c(OC)c4)cc3)n2-c2ccccc2)cc1OC`, the growth was 31.4% [100 µM] (inactive).
For `COc1ccc2cn3c4ccc(O)cc4[nH]c(=O)c3c2c1`, the growth is 13.2% (inactive).
Turning to `COc1ccc(/C=N/c2cc(C(C)(C)C)nn2-c2ccccc2)cc1`, the growth is 92.2% (inactive).
Consider `CCCCCCCCCCC1OC(C)CC(C)O1` (stereo not given), for which the growth is 86.5% (inactive).
For the compound `S=C(N/N=C/c1cc(Cl)cc(Cl)c1)NC12CC3CC(CC(C3)C1)C2`, the growth was 79.5% (inactive).
On to `CCOC1=C(Cl)C(=O)C(OCC)=C(Cl)C1=O`, for which the growth was 82.5% (inactive).
As for `COC(=O)/C=C1/CCCCC1(C)C(=O)OC` (stereo not given), the growth is 103% (inactive).
On to `CCCCCCCCCCC(C[N+](C)(C)C/C=C/c1ccccc1)C(O)c1ccccc1` (stereo not given), for which the growth was -35.9% (active).
Consider `C=CC1CN2CCC1CC2C(O)c1ccnc2ccc(OC)cc12` (stereo not given), for which the growth is 106% (inactive).
As to `CC(=O)c1ccc2c(c1)c1ccccc1n2C`, the growth is 86.7% (inactive).
For the compound `CC(=O)Nc1nc(C)c(C(=O)NNS(=O)(=O)c2ccccc2)s1`, the growth was 149% (inactive).
With `Cc1cc2cn3c4ccc(O)cc4nc(N)c3c2cc1C`, the growth is -14.9% (active).
As for `COc1cc(-c2nn(-c3ccc(NC(=O)Nc4ccc(Cl)c(Cl)c4)cc3)cc2-c2ccncc2)ccc1Cl`, the growth was 17.2% (inactive).
As to `CCOC(=O)c1sc(NS(=O)(=O)c2ccccc2)nc1C`, the growth was 144% (inactive).
Take `Clc1ccc(I)c2ccccc12`: the growth is 102% (inactive).
As to `N#Cc1c2cccnc2c2nnc3cc(Cl)c(Cl)cc3n12`, the growth is 5.64% (active).
Take `COc1ccc(C(=O)NCCNc2nccc(-c3c(-c4ccc(F)cc4)nc4sccn34)n2)cc1`: the growth is 59.5% (inactive).
With `CC(O)CN(CC(C)O)N(CC(C)O)CC(C)O` (stereo not given), the growth was 108% (inactive).
Still for that read-out and setting: as for `O=C(Nc1ccc(-n2cc(-c3ccncc3)c(-c3ccc(Cl)c(O)c3)n2)cc1)c1cc(C(F)(F)F)cc(C(F)(F)F)c1`, the figure is 29.7% (inactive).
As to `COc1cc(-c2nn(-c3ccc(NC(=O)c4cc(Cl)cc(Cl)c4)cc3)cc2-c2ccncc2)ccc1Cl`, the growth was 23.4% (inactive).
Turning to `CCCCCCC(C)N(CC(C)(C)O)C(=O)c1ccc([N+](=O)[O-])cc1` (stereo not given), the growth is 85.1% (inactive).
As for `COc1cc(-c2nn(-c3ccc(NC(=O)c4ccc(Cl)c(Cl)c4)cc3)cc2-c2ccncc2)ccc1Cl`, the growth is 17% (inactive).
For the compound `COC(=O)[C@@H]1[C@H](O)[C@H](C)[C@H](O)[C@H](C)/C=C\C=C(C)C(=O)Nc2c(C)c(OC(C)=O)c3c(c2O)C(=O)C(C)=C2OCOC(=C23)C(C)=C[C@@](C)(O)[C@H](O)[C@@H](C)[C@H]1OC(C)=O`, the growth was 145% (inactive).
For `C/C(=C\c1ccc2ccccc2c1)[N+](=O)[O-]`, the growth was 5.31% (active).
Regarding `Cc1cc2cn3c4ccc(O)cc4[nH]c(=O)c3c2cc1C`, the growth was -36.8% (active).
With `COc1ccc(C(=O)N2N=C(c3ccc(Br)cc3)CC2c2cn(-c3ccccc3)nc2-c2ccccc2)cc1` (stereo not given), the growth is 43.4% (inactive).
As to `O=CN/N=C/c1ccc(Cl)c([N+](=O)[O-])c1`, the growth is 15.4% (inactive).
Regarding `O=C1CCNC1`, the growth is 108% (inactive).
As for `O=c1[nH]c2cc(O)ccc2n2cc3c(F)cccc3c12`, the growth is 24.3% (inactive).
Still for that read-out and setting: as for `O=C(CCC(=O)N(CCO)CCO)N(CCO)CCO`, the figure is 96% (inactive); as for `O=C(CCl)NC1c2ccccc2Oc2ccccc21`, 45.6% (inactive); as for `CC(=O)N1CCN(CCNC(=O)n2cc(-c3ccncc3)c(-c3cc(O)cc(Cl)c3)n2)CC1`, 53.5% (inactive).
In the case of `CC(C)OCC1CO1` (stereo not given), the growth was 109% (inactive).
With `Oc1ccc(Br)cc1/C=N/NC(=S)NC12CC3CC(CC(C3)C1)C2`, the growth was 0.99% (active).
Consider `CC(=O)N1CCN(CCNC(=O)n2cc(-c3ccncc3)c(-c3ccc(O)c(Cl)c3)n2)CC1`, for which the growth was 91.8% (inactive).
With `CCOC(=O)/C(C#N)=C(/CC)OCC`, the growth was 89% (inactive).
Same read-out and setting: as for `O=C1Nc2c(c(=O)n(-c3ccccc3)c3ccccc23)C(c2ccc(Cl)cc2)N1` (stereo not given), the figure is 93.7% (inactive).
`N=C(c1ccccc1)N(Cc1ccccc1)Cc1ccccc1`: the growth is 76.2% (inactive).
Consider `COc1cccc(NC(=O)NCCNc2nccc(-c3c(-c4ccc(F)cc4)nc4sccn34)n2)c1`, for which the growth is 71.4% (inactive).
In the case of `Cc1ccc(NC(=O)CCl)cc1Cl`, the growth is 87.3% (inactive).

Another assay concerns MALME-3M melanoma. The description is as above. As to conditions: 10 µM unless noted.
`COc1ccc(-c2nnc(SCC(=O)Nc3ccc(C(=O)/C=C/c4cc(OC)c(OC)c(OC)c4)cc3)n2-c2ccccc2)cc1OC`: the growth was -33.4% [100 µM] (active).
For the compound `COc1ccc2cn3c4ccc(O)cc4[nH]c(=O)c3c2c1`, the growth was 41.2% (inactive).
`COc1ccc(/C=N/c2cc(C(C)(C)C)nn2-c2ccccc2)cc1`: the growth was 121% (inactive).
For the compound `CCCCCCCCCCC1OC(C)CC(C)O1` (stereo not given), the growth is 98% (inactive).
As to `S=C(N/N=C/c1cc(Cl)cc(Cl)c1)NC12CC3CC(CC(C3)C1)C2`, the growth is 54.6% (inactive).
The same measure, in the same setting: with `CCOC1=C(Cl)C(=O)C(OCC)=C(Cl)C1=O` the figure was 103% (inactive); with `COC(=O)/C=C1/CCCCC1(C)C(=O)OC` (stereo not given), 109% (inactive); with `CCCCCCCCCCC(C[N+](C)(C)C/C=C/c1ccccc1)C(O)c1ccccc1` (stereo not given), -28.6% (active).
Turning to `C=CC1CN2CCC1CC2C(O)c1ccnc2ccc(OC)cc12` (stereo not given), the growth was 95.6% (inactive).
Consider `CC(=O)c1ccc2c(c1)c1ccccc1n2C`, for which the growth is 105% (inactive).
Turning to `CC(=O)Nc1nc(C)c(C(=O)NNS(=O)(=O)c2ccccc2)s1`, the growth is 96.5% (inactive).
The same measure, in the same setting: as for `Cc1cc2cn3c4ccc(O)cc4nc(N)c3c2cc1C`, the figure is 39.6% (inactive); as for `COc1cc(-c2nn(-c3ccc(NC(=O)Nc4ccc(Cl)c(Cl)c4)cc3)cc2-c2ccncc2)ccc1Cl`, 57.2% (inactive).
With `CCOC(=O)c1sc(NS(=O)(=O)c2ccccc2)nc1C`, the growth was 120% (inactive).
As for `Clc1ccc(I)c2ccccc12`, the growth was 97.6% (inactive).
Same read-out and setting: as for `N#Cc1c2cccnc2c2nnc3cc(Cl)c(Cl)cc3n12`, the figure is 25.6% (inactive).
On to `COc1ccc(C(=O)NCCNc2nccc(-c3c(-c4ccc(F)cc4)nc4sccn34)n2)cc1`, for which the growth is 76% (inactive).
For the compound `CC(O)CN(CC(C)O)N(CC(C)O)CC(C)O` (stereo not given), the growth is 108% (inactive).
Turning to `O=C(Nc1ccc(-n2cc(-c3ccncc3)c(-c3ccc(Cl)c(O)c3)n2)cc1)c1cc(C(F)(F)F)cc(C(F)(F)F)c1`, the growth was 102% (inactive).
On the same count and under the same terms, as for `COc1cc(-c2nn(-c3ccc(NC(=O)c4cc(Cl)cc(Cl)c4)cc3)cc2-c2ccncc2)ccc1Cl`, the figure is 104% (inactive); as for `CCCCCCC(C)N(CC(C)(C)O)C(=O)c1ccc([N+](=O)[O-])cc1` (stereo not given), 95.8% (inactive).
Turning to `COc1cc(-c2nn(-c3ccc(NC(=O)c4ccc(Cl)c(Cl)c4)cc3)cc2-c2ccncc2)ccc1Cl`, the growth is 111% (inactive).
With `COC(=O)[C@@H]1[C@H](O)[C@H](C)[C@H](O)[C@H](C)/C=C\C=C(C)C(=O)Nc2c(C)c(OC(C)=O)c3c(c2O)C(=O)C(C)=C2OCOC(=C23)C(C)=C[C@@](C)(O)[C@H](O)[C@@H](C)[C@H]1OC(C)=O`, the growth was 131% (inactive).
Consider `C/C(=C\c1ccc2ccccc2c1)[N+](=O)[O-]`, for which the growth is -58.7% (active).
`Cc1cc2cn3c4ccc(O)cc4[nH]c(=O)c3c2cc1C`: the growth is 16.4% (inactive).
Take `COc1ccc(C(=O)N2N=C(c3ccc(Br)cc3)CC2c2cn(-c3ccccc3)nc2-c2ccccc2)cc1` (stereo not given): the growth is 73.1% (inactive).
As for `O=CN/N=C/c1ccc(Cl)c([N+](=O)[O-])c1`, the growth was 30% (inactive).
As for `O=C1CCNC1`, the growth was 108% (inactive).
Turning to `O=c1[nH]c2cc(O)ccc2n2cc3c(F)cccc3c12`, the growth was 40.3% (inactive).
Take `O=C(CCC(=O)N(CCO)CCO)N(CCO)CCO`: the growth was 103% (inactive).
For `O=C(CCl)NC1c2ccccc2Oc2ccccc21`, the growth is 74.1% (inactive).
Regarding `CC(=O)N1CCN(CCNC(=O)n2cc(-c3ccncc3)c(-c3cc(O)cc(Cl)c3)n2)CC1`, the growth was 31.9% (inactive).
In the case of `CC(C)OCC1CO1` (stereo not given), the growth was 86.8% (inactive).
With `Oc1ccc(Br)cc1/C=N/NC(=S)NC12CC3CC(CC(C3)C1)C2`, the growth was 17.6% (inactive).
Regarding `CC(=O)N1CCN(CCNC(=O)n2cc(-c3ccncc3)c(-c3ccc(O)c(Cl)c3)n2)CC1`, the growth was 90.6% (inactive).
Consider `CCOC(=O)/C(C#N)=C(/CC)OCC`, for which the growth is 92.6% (inactive).
As to `O=C1Nc2c(c(=O)n(-c3ccccc3)c3ccccc23)C(c2ccc(Cl)cc2)N1` (stereo not given), the growth was 121% (inactive).
For `N=C(c1ccccc1)N(Cc1ccccc1)Cc1ccccc1`, the growth was 93.8% (inactive).
As to `COc1cccc(NC(=O)NCCNc2nccc(-c3c(-c4ccc(F)cc4)nc4sccn34)n2)c1`, the growth was 140% (inactive).
Same read-out and setting: with `Cc1ccc(NC(=O)CCl)cc1Cl` the figure was 78.7% (inactive).

The record behind these values is PubChem BioAssay (NCI).
